Measurements reported in PubChem BioAssay (NCI).
This is part of a sample that, as a whole, favours compounds with a hit. Of some 83,000 tested, about 20% had one in any assay.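 The test compound was applied at a single concentration to cells in 96-well plates for 48 hours, and percent growth was recorded.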 Unmarked numbers belong to inactive results. The source made the active and inactive calls.

These compounds were tested on NCI/ADR-RES ovarian (assay: NCI-60 one-dose screen, 48 h (100 = growth as untreated, 0 = no growth, -100 = all killed)). Details: 10 µM unless noted.
Description: Growth inhibition of the NCI/ADR-RES human […] tumor cell line is measured as a screen for anti-cancer activity. Cells are grown in 96 well plates and exposed to the test compound for 48 hours. Compounds are tested at a single concentration, which is 10^-5 M for most compounds. The reported endpoint is percent growth (GI% or GIPRCNT), where numbers from 0 - 100% represent growth inhibition, and numbers from -100% - 0 represent cell death. For example, a value of 40 represents 60% growth inhibition. A value of 0 means no net growth occurred over the course of the experiment. A value of -40 indicates 40% of cells at the beginning of the experiment died by the end of the experiment. A value of -100 means all cells are dead at the end of the experiment.
NCI-60 Human Tumor Cell Lines Screen was performed using the standard one-dose NCI protocol, which is described in more detail at https://dtp.cancer.gov/discovery_development/nci-60/default.htm.
Compounds with GIPRCNT values below 10 were considered active. Activity score was based on GIPRCNT using the following formula: […]
Score is 0 for GIPRCNT values of 100 or above, 50 for GIPRCNT values of 0, and 100 for GIPRCNT values of -100.

Compound	growth
COc1cc(N=Nc2cc(Cc3ccc(N(C)C)cc3)c(N)cc2N(C)C)c2ncccc2c1	-17.8% (active)
CC1=NOC(=O)/C1=C\c1ccc(O)cc1	106%
N#Cc1nc2c(S(=O)(=O)c3ccc(Cl)cc3)c(N)n(Nc3cccc(Cl)c3)c2nc1C#N	79.6%
CSc1n(Cc2ccc3ccccc3c2)c(C)c[n+]1Cc1ccc2ccccc2c1	78.4%
CCCCCCCCCCCCCCCCCCOc1ccccc1CC(=O)OCCC[N+](C)(C)C	100%
COC(=O)c1c2c(c(C)[n+]([O-])c1C)C(=O)C(NCc1ccc(F)c(Cl)c1)=CC2=O	0.134% (active)
CCCCCCCCCCCCCCCCCCOc1ccc(CC(=O)OCC[N+]2(C)CCCC2)cc1	106%
COc1cccc(Nc2nccc(Nc3ccc4[nH]ncc4c3)n2)c1	-11.4% (active)
CC(C)=C[C@@H]1c2c(c3ccccc3n(C)c2=O)O[C@H]2c3c(c4ccccc4n(C)c3=O)OC(C)(C)[C@@H]12	75.4%
O=C1/C(=C/c2ccc(Br)cc2)C=C(c2ccccc2)N1CCc1ccccc1	27.8%
O=C(NCCCNc1cc(-c2cn(-c3ccccc3)nc2-c2cccc(O)c2)ccn1)c1cccc(O)c1	95%
O=C(NCCNc1cc(-c2cn(-c3ccccc3)nc2-c2cccc(O)c2)ccn1)Nc1ccccc1	75.4%
NC(=O)c1ccc[n+]([C@@H]2O[C@H](COP(=O)([O-])OP(=O)(O)OC[C@H]3O[C@@H](n4cnc5c(N)ncnc54)[C@H](O)[C@@H]3O)[C@@H](O)[C@H]2O)c1	99.2%
C[C@H]1[C@H]2[C@H]3CC[C@@H]4[C@@]5(C)C/C(=C/c6ccco6)C(=O)C(C)(C)[C@@H]5CC[C@@]4(C)[C@]3(C)CC[C@]23CO[C@]1(C)[C@@H](C(=O)/C=C\c1ccco1)C3	108%
Cc1cc(NCc2cc(Nc3ccnc4cc(Cl)ccc34)ccc2F)nc(N2CCN(C)CC2)n1	16.8%
COc1cc(CCC[P+](c2ccccc2)(c2ccccc2)c2ccccc2)cc2c1OCO2	101%
CNC(=O)c1cc(Oc2ccc3nc(Nc4ccc(Cl)c(C(F)(F)F)c4)ccc3c2)ccn1	65.5%
COc1ccc(OC)c(-c2c(C#N)c(-c3ccc(Cl)cc3)nc3c2c(-c2ccccc2)nn3-c2ccccc2)c1	99.6%
CCCCCCCC/C=C\CCCCCCCCOc1ccccc1CC(=O)NCC[N+](C)(C)C	104%
C=CCn1c(C)nc2cc(Nc3nc(Cl)nc4ccccc34)ccc21	90.3%

Compound	growth
O=C(N=c1oc2ccccc2cc1-c1cc2ccccc2[nH]1)c1ccc(Cl)cc1	38.6%
Cc1nc2ccccc2n1CC1NC(=O)NC1=O (stereo not given)	107%
COC(=O)[C@]12CC[C@@H](C)[C@H](C)[C@@H]1C1=CC[C@@H]3[C@@]4(C)C(C=O)=C[C@@](C)(COS(C)(=O)=O)C4[C@H](O)C[C@@]3(C)[C@]1(C)CC2 (stereo not given in full)	-1.9% (active)
COc1ccc(/C=N/C2=C(C#N)C(c3ccc(OC)cc3)c3ccc4ccccc4c3O2)cc1 (stereo not given)	45%
CCOC(=O)c1c2c(n3ccc(NC(=O)OC(C)(C)C)cc13)C(=O)c1ncccc1C2=O	-35.9% (active)
O=c1[nH][n+](-c2ccc(Cl)cc2)no1	79.9%
CN(C)c1ccc(-c2cc(-c3ccc(Nc4nc(Nc5ccc(Cl)cc5)nc(Nc5ccc(Cl)cc5)n4)cc3)no2)cc1	41.1%
Cc1ccc(-n2c(-c3ccccc3)c(-c3ccccc3)c3c(SCC(=O)n4[nH]c(N)cc4=O)ncnc32)cc1	105%
Clc1cccc(Cl)c1/C=C/c1cc(/C=C/c2c(Cl)cccc2Cl)[nH]n1	4.02% (active)
CC(=O)c1nc(Nc2ccc(C)cc2)sc1C	99.4%
COC(=O)/C=C1\S/C(=N\NS(=O)(=O)c2ccc(C)cc2)N(c2ccccc2)C1=O	108%
O=C1NC(=Nc2ccc(Cl)cc2)S/C1=C\c1cn(-c2ccccc2)nc1-c1ccccc1	91.6%
CCN1C(=O)N(CC)C2Nn3c(s/c(=C\c4cccc([N+](=O)[O-])c4)c3=O)=NC21 (stereo not given)	16.1%
C=C1C(=O)O[C@H]2[C@H]1CC/C(COC(=O)C(=O)c1c[nH]c3ccc(OC)cc13)=C\CC[C@@]1(C)O[C@@H]21	7.22% (active)
COc1ccc(-c2cc(-c3ccc(Nc4nc(Nc5ccc(Cl)cc5)nc(Nc5ccc(Cl)cc5)n4)cc3)nc(N)c2C#N)cc1	51%
CC(C)Sc1nc(NNC(N)=S)c(C#N)c(-c2ccc(F)cc2)n1	99%
O=C(/C=C/c1ccc(Cl)nc1)c1ccc(Cl)cc1Cl	102%
COc1cccc(-c2nn(-c3ccccc3)cc2-c2ccnc(NCCCNC(=O)c3ccccc3)c2)c1	27.1%
C=C1C(=O)O[C@H]2[C@H]1CC/C(COC(=O)C(=O)c1c[nH]c3ccccc13)=C\CC[C@@]1(C)O[C@@H]21	17.9%
COC(=O)[C@]12CC[C@@H](C)[C@H](C)[C@@H]1C1=CC[C@@H]3[C@@]4(C)C(C=O)=C[C@@](C)(COS(C)(=O)=O)[C@@H]4C(=O)C[C@@]3(C)[C@]1(C)CC2	38.6%
